PubChem BioAssay (EPA / NIEHS)
Where “and” joins values, the source holds several entries; their conditions need not be identical. Equal entries are not always repeated. Where a structure was tested more than once in an assay, its records may differ in their call. Calls of active or inactive are those of the source. The calls were made as follows: active = hit-call score of the fitted dose curve at least 0.9, where 1 is the maximum; inactive = score below 0.9.

Experiments:
[1] = ATG_EGR_CIS: Attagene CIS-FACTORIAL HepG2 Assay for human Early Growth Response 1 (EGR1) (AID 2282938); details: HepG2 Attagene CIS-FACTORIAL EGR reporter mRNA; actives raise or lower the signal
Method in brief: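 Multiplexed cis-reporter system in human hepatoma HepG2 cells, transiently transfected. Cells are dosed for 24 h; reporter transcripts are amplified, fluorescently tagged and sized by capillary electrophoresis, with DMSO as negative control.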

[2] = ATG_M_19_CIS: Attagene CIS-FACTORIAL HepG2 Assay for M19 Transcription Factor (Internal Marker) (AID 2282939); details: HepG2 Attagene CIS-FACTORIAL M19 internal marker reporter; actives raise or lower the signal
Method in brief: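 Signals come from fluorescence of labelled reporter-specific PCR fragments resolved by capillary electrophoresis, following 24 h treatment of HepG2 cells transfected with cis-promoter reporter units; activity was fitted in both directions relative to DMSO.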

[3] = ATG_ERE_CIS: Attagene CIS-FACTORIAL HepG2 Assay for Estrogen Response Element (ERE) (AID 2282940); details: HepG2 ERE cis-reporter, Attagene RNA transcript; actives raise or lower the signal
Method in brief: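 Fluorescence of capillary-separated, FAM-labelled reporter cDNA fragments indicates reporter mRNA levels in HepG2 cells exposed to chemicals for 24 h. Transient transfection with cis-regulated units; data fitted in both directions against DMSO.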

[4] = ATG_Ets_CIS: Attagene CIS-FACTORIAL HepG2 Assay for human Erythroblast Transformation Specific (ETS) (AID 2282941); details: HepG2 ETS cis-reporter transcription, actives raise or lower the signal
Method in brief: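 Bidirectional fit versus DMSO of reporter mRNA signal, detected by RT-PCR and capillary electrophoresis in HepG2 cells transiently transfected with cis-element reporters and dosed 24 h.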

[5] = target: Hepatocyte nuclear factor 3-beta (Homo sapiens) (UniProt Q9Y261); test: ATG_FoxA2_CIS: Attagene CIS-FACTORIAL HepG2 Assay for human Forkhead box A2 (FOXA2) (AID 2282942); details: HepG2 cis-reporter transcription factor activity, 24 h; actives raise or lower the signal
Chain of Hepatocyte nuclear factor 3-beta (Homo sapiens) (Q9Y261 whole entry, looked up): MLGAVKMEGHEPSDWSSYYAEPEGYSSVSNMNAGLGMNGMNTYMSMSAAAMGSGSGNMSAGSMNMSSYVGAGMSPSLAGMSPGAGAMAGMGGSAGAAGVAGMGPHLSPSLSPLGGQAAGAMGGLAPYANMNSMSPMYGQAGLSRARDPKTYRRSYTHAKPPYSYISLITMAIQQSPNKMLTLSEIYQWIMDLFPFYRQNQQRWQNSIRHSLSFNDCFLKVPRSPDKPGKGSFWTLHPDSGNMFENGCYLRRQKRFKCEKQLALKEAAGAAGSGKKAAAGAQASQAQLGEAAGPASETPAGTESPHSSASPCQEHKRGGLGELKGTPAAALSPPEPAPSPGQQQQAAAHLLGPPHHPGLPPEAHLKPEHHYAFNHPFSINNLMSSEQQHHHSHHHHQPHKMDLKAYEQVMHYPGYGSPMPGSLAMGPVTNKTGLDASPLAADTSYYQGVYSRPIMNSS
Method in brief: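 Multiplexed cis-element reporter assay in transiently transfected HepG2. Twenty-four hours post-dosing, RNA was reverse-transcribed, amplified, FAM-labelled, HpaI-digested and separated by CE. Activity gain or loss relative to DMSO.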

[6] = ATG_FoxO_CIS: Attagene CIS-FACTORIAL HepG2 Assay for human Forkhead box O (FoxO) (AID 2282943); details: HepG2 Attagene cis-reporter, FoxO element, mRNA; actives raise or lower the signal
Method in brief: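 Transfected HepG2 reporter cells exposed to test chemical for 24 h; reporter RNA measured by reverse transcription, PCR and fluorescent capillary electrophoresis; curves fitted for increases and decreases against DMSO.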

[7] = ATG_GATA_CIS: Attagene CIS-FACTORIAL HepG2 Assay for human GATA Binding Protein (AID 2282944); details: HepG2 GATA cis-element reporter, Attagene multiplex mRNA; actives raise or lower the signal
Method in brief: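 After transfecting HepG2 cells with multiple cis-regulated reporter units, chemicals are dosed for 24 h; isolated RNA undergoes RT-PCR and fluorescent labeling before capillary electrophoresis, with activity expressed against DMSO.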

[8] = ATG_GRE_CIS: Attagene CIS-FACTORIAL HepG2 Assay for human Glucocorticoid Response Elements (GRE) (AID 2282947); details: HepG2 GRE cis-reporter, Attagene multiplex mRNA; actives raise or lower the signal
Method in brief: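 Read-out: fluorescent reporter-transcript fragments separated by capillary electrophoresis after RT-PCR. Transiently transfected HepG2 cells carrying cis-element-driven reporter units were dosed for 24 h; gain or loss of signal fitted against DMSO control.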

[9] = ATG_ISRE_CIS: Attagene CIS-FACTORIAL HepG2 Assay for human Interferon Regulatory Factor 1 (IRF1) binding to an Interferon-Stimulated Response Element (ISRE) (AID 2282948); details: HepG2 ISRE cis-reporter (Attagene), mRNA transcription readout; actives raise or lower the signal
Method in brief: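 Uses HepG2 liver cells transfected with cis-regulated reporters and measures mRNA 24 h post-dosing through RT-PCR, primer-extension labelling and capillary electrophoresis, with DMSO as negative control.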

[10] = ATG_M_32_CIS: Attagene CIS-FACTORIAL HepG2 Assay for M32 Transcription Factor (Internal Marker) (AID 2282949); details: HepG2 Attagene cis-factorial M32 reporter, mRNA; actives raise or lower the signal;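 also: background control marker of the multiplexed CIS panel rather than a real target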
Method in brief: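 Transient MRTU transfection of HepG2; 24 h compound treatment; TriZol RNA, oligo(dT) RT, reporter PCR, 6-FAM primer extension, HpaI cut, CE. Gain/loss of signal vs DMSO.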

[11] = ATG_M_06_CIS: Attagene CIS-FACTORIAL HepG2 Assay for M06 Transcription Factor (Internal Marker) (AID 2282950); details: HepG2 Attagene CIS-FACTORIAL M06 internal marker reporter; actives raise or lower the signal
Method in brief: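 HepG2 liver cells, 24 h exposure. Reporter transcripts from transfected cis-element constructs quantified by RT-PCR/capillary electrophoresis fluorescence. Bidirectional curve fit against DMSO.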

[12] = target: Hypoxia-inducible factor 1-alpha (Homo sapiens) (UniProt Q16665); test: ATG_HIF1a_CIS: Attagene CIS-FACTORIAL HepG2 Assay for human Hypoxia Inducible Factor 1 (HIF1A) (AID 2282951); details: HepG2 Attagene cis-factorial HIF1a reporter transcription; actives raise or lower the signal
Chain of Hypoxia-inducible factor 1-alpha (Homo sapiens) (Q16665 whole entry, looked up): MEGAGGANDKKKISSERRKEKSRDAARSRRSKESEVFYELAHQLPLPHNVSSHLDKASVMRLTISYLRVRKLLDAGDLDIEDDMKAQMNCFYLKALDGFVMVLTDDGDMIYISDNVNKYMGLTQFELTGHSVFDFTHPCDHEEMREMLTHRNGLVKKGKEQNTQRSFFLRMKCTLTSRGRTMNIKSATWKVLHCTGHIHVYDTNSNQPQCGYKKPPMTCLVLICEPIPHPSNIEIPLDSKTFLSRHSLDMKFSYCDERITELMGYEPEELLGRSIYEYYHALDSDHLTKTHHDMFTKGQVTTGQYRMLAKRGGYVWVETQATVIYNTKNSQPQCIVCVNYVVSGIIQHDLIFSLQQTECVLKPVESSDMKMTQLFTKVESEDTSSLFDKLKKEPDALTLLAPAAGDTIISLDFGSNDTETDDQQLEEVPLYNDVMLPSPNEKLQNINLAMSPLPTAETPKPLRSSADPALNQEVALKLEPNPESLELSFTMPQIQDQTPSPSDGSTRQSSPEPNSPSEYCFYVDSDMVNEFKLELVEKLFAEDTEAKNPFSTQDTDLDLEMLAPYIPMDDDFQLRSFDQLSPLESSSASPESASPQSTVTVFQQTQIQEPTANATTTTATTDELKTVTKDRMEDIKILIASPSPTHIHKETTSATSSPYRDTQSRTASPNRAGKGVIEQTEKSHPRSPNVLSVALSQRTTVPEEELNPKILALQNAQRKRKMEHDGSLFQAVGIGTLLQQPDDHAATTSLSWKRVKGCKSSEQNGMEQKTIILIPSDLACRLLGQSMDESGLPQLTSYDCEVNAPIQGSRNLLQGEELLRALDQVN
Method in brief: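 Cis-element reporter constructs were transiently transfected into HepG2 cells, which were treated for 24 h; reporter RNA was reverse-transcribed, amplified, labelled and resolved by capillary electrophoresis.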

[13] = target: Heat shock factor protein 1 (Homo sapiens) (UniProt Q00613); test: ATG_HSE_CIS: Attagene CIS-FACTORIAL HepG2 Assay for human Heat Shock Transcription Factor 1 (HSE) (AID 2282953); details: HepG2 HSE cis-reporter, Attagene RNA transcription; actives raise or lower the signal
Chain of Heat shock factor protein 1 (Homo sapiens) (Q00613 whole entry, looked up, the tested form may be a part): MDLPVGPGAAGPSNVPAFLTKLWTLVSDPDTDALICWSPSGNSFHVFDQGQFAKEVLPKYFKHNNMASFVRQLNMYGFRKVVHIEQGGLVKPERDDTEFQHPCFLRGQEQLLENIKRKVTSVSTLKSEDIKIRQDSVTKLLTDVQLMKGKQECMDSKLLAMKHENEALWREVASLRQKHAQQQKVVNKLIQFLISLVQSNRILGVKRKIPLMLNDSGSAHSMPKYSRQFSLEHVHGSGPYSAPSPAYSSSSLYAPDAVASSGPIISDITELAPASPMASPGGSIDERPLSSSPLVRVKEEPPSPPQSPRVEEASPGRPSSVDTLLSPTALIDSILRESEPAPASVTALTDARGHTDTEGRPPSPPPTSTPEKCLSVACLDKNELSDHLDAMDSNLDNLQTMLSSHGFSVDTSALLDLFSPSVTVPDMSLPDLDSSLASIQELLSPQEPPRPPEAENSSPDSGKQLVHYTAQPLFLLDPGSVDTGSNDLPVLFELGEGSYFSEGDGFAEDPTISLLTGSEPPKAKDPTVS
Method in brief: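 Endogenous transcription factor activity captured via cis-promoter reporter units transfected into HepG2; treatment lasted 24 h. Fluorescence intensity of reporter fragments analysed with bidirectional curve fitting, DMSO baseline.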

[14] = ATG_MRE_CIS: Attagene CIS-FACTORIAL HepG2 Assay for human Metal Responsive Element (MRE) (AID 2282954); details: HepG2 MRE cis-reporter transcription, Attagene multiplex; actives raise or lower the signal
Method in brief: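 RT-PCR/capillary electrophoresis readout of reporter mRNA, 24 h post-dosing, in HepG2 cells transfected with multiplexed cis-regulated reporter constructs. Gain or loss of signal fitted bidirectionally against DMSO baseline.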

[15] = ATG_PBREM_CIS: Attagene CIS-FACTORIAL HepG2 Assay for human Phenobarbital-responsive Enhancer Module (PBREM) (AID 2282955); details: HepG2 PBREM cis-reporter, Attagene multiplexed transcription; actives raise or lower the signal
Method in brief: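 Multiplexed cis-reporter readout in human hepatoma HepG2 cells; PBREM-regulated transcript quantified after 24 h exposure by fluorescent RT-PCR fragment analysis. Signal changes up or down fitted relative to DMSO.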

[16] = target: Bile acid receptor (Homo sapiens) (UniProt Q96RI1); test: ATG_IR1_CIS: Attagene CIS-FACTORIAL HepG2 Assay for human Nuclear Receptor Subfamily 1 Group H Member 4 (NR1H4), IR1 submotif (AID 2282946); details: IR1 reporter transcription, actives raise or lower the signal
Chain of Bile acid receptor (Homo sapiens) (Q96RI1 whole entry, looked up): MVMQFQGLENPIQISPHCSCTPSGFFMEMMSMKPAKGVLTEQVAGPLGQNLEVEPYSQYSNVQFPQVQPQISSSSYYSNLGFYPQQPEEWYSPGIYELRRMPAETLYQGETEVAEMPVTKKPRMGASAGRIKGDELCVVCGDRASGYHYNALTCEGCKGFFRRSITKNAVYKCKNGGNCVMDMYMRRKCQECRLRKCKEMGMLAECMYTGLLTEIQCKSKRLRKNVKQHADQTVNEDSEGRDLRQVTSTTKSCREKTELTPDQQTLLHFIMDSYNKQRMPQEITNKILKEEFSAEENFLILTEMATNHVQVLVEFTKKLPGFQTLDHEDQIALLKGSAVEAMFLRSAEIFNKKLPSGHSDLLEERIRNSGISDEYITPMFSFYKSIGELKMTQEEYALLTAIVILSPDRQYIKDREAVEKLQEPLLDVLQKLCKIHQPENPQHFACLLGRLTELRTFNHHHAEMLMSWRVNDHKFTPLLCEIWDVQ
Method in brief: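 Fluorescence of capillary-separated, HpaI-digested RT-PCR reporter products gave IR1-element mRNA induction in HepG2 cells 24 h after dosing. Endogenous transcription factors drove the cis-regulated reporters; activity was fitted bidirectionally against DMSO.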

[17] = target: Hepatocyte nuclear factor 6 (Homo sapiens) (UniProt Q9UBC0); test: ATG_HNF6_CIS: Attagene CIS-FACTORIAL HepG2 Assay for human Hepatocyte Nuclear Factor 6 (HNF6) (AID 2282952); details: HepG2 Attagene cis-factorial HNF6 reporter transcription; actives raise or lower the signal
Chain of Hepatocyte nuclear factor 6 (Homo sapiens) (Q9UBC0 whole entry, looked up, the tested form may be a part): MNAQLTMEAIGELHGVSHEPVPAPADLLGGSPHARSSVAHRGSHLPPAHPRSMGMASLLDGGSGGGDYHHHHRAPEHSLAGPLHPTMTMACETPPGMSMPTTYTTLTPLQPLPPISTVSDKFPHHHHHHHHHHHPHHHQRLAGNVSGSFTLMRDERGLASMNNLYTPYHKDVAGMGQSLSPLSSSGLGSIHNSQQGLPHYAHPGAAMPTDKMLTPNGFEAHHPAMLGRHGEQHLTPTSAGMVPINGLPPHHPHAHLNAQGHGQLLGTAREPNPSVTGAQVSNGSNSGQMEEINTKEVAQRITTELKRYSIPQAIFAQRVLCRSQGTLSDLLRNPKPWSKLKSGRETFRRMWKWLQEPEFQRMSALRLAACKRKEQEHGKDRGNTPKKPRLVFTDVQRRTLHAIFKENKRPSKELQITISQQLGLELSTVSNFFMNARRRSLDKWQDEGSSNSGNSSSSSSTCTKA
Method in brief: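 First, HepG2 cells were transfected with the multiplexed cis reporter library and dosed with chemical for 24 h. Next, RNA was reverse-transcribed, PCR-amplified and fluorescently labelled. Finally, HpaI-digested fragments were read by capillary electrophoresis.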

[18] = ATG_M_61_CIS: Attagene CIS-FACTORIAL HepG2 Assay for M61 Transcription Factor (Internal Marker) (AID 2282937); details: HepG2 Attagene CIS-FACTORIAL M61 internal marker reporter; actives raise or lower the signal
Method in brief: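 Multiplexed reporter mRNA assay, HepG2 human hepatoma cells, 24 h treatment. Signal: FAM-labelled, HpaI-digested RT-PCR fragments by CE. Fit: bidirectional, baseline DMSO.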

[19] = ATG_GLI_CIS: Attagene CIS-FACTORIAL HepG2 Assay for human Zinc Finger Protein GLI1 (AID 2282945); details: HepG2, Attagene cis-factorial reporter mRNA, GLI element; actives raise or lower the signal
Method in brief: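 Transiently transfected HepG2 cells report endogenous transcription factor activity via cis-element-driven reporter units. After 24 h compound exposure, reporter mRNA was measured by RT-PCR with capillary electrophoresis; bidirectional fitting against DMSO baseline.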

Measured: AC50

O=C(NC(=O)c1c(F)cccc1F)Nc1cc(Cl)c(OC(F)(F)C(F)F)c(Cl)c1
inactive: [1] | [2] | [3] | [4] | [5] | [6] | [7] | [8] | [9] | [10] | [11] | [12] | [13] | [14] | [15]

CO/C=C(/C(=O)OC)c1ccccc1COc1cccc(C(F)(F)F)n1
active: [1] 28.8 µM | [16] 26.4 µM | [14] 44.3 µM
inactive: [2] | [3] | [4] | [5] | [6] | [7] | [9] | [10] | [12] | [17] | [13]

Oc1ccc(Cl)cc1Cl
inactive: [18] | [1] | [2] | [4] | [5] | [6] | [7] | [16] | [8] | [9] | [10] | [12] | [17] | [13] | [14]
active: [3] 75.9 µM

O=C(O)C(F)(F)C(F)(F)C(F)(F)C(F)(F)C(F)(F)C(F)(F)C(F)(F)C(F)(F)F
inactive: [18] | [1] | [2] | [4] | [5] | [6] | [7] | [16] | [8] | [9] | [10] | [11] | [12] | [14]
active: [1] 150 µM and 50 µM | [3] 39.4 µM and 38.2 µM and 15.2 µM | [9] 150 µM and 46.3 µM | [12] 50 µM | [14] 210 µM and 50 µM

Clc1ccc(Cl)cc1
active: [12] 5.24 µM | [13] 179 µM
inactive: [1] | [2] | [3] | [4] | [5] | [6] | [7] | [19] | [9] | [10] | [11] | [12] | [17] | [13] | [14]
